In PubChem BioAssay (NCATS):
Results filed as inconclusive are left out. The source made the active and inactive calls. Unless noted, the call rests on the fitted dose curve; in most records, active means well fitted curve in the direction sought with a large enough effect; inconclusive means small, poorly fitted or top-dose-only effect, or another doubt; inactive means no such curve, though single readings can be large; an effect the other way counts as inactive or inconclusive.

Tests used:
[1] = molecular target: T1, Hexokinase-4 (Homo sapiens) + Glucokinase regulatory protein (Homo sapiens) (UniProt P35557+Q14397); test: qHTS assay for inhibitors of recombinant human GCK-GKRP interaction: Diaphorase-coupled assay (AID 743205)
Method in brief: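 Inhibitors of the GCK–GKRP complex relieve GKRP suppression of GCK, detected through a G6PDH–diaphorase cascade reducing resazurin. Human GST-GCK and FLAG-GKRP are used at 10 nM with 5 mM glucose and 0.4 mM ATP.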

[2] = molecular target: T1, Hexokinase-4 (Homo sapiens) + Glucokinase regulatory protein (Homo sapiens); test: qHTS assay for inhibitors of recombinant human GCK-GKRP interaction: ADP-Glo assay (AID 743206);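 further: plate controls were DMSO plus enzyme for no effect and no enzyme for full effect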
Method in brief: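 GST-GCK and FLAG-GKRP (15 nM each in the dispensed mix, with 2 uM S6P) react with 0.4 mM ATP and 5 mM glucose (final) in Hepes pH 7.6 for 60 min at room temperature. ADP is measured by ADP-Glo luminescence.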

[3] = molecular target: T1, Hexokinase-4 (Homo sapiens) + Glucokinase regulatory protein (Homo sapiens); test: qHTS assay for inhibitors of recombinant human GCK-GKRP interaction: HTRF assay (AID 743207);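 further: 0% = DMSO with GCK present and -100% = DMSO wells lacking GCK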
Method in brief: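 Steps: dispense GCK–GKRP complex (5 nM each, GST- and FLAG-tagged) with 2 uM S6P; pin in compounds; add XL665/Eu-cryptate-labelled antibodies; incubate 60 min at room temperature; read time-resolved FRET at 665 and 615 nm.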

[4] = qHTS assay for measurement of the activity of small molecule inhibitors on Zika virus induced Caspase-3 activity in human iPSC derived neural progenitor cells (hNPCs) (AID 1224857); further: % of control where 0% means no effect; nearly all actives have a fitted effect of over 65% in size
Method in brief: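 After overnight (16–20 h) culture at 350 cells/well, hNPCs get compound, then ZIKV 2 FFU/cell one hour later. Six hours on, Caspase-Glo 3/7 is added and luminescence measured.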

[5] = qHTS assay for measurement of the activity of small molecule inhibitors on Zika virus induced Caspase-3 activity in human astrocytoma cells (AID 1224859);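 further: plate controls were ZIKV-infected untreated cells for no effect and uninfected cells for full effect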
Method in brief: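 Inhibition of Zika-induced caspase-3/7 activity: SNB-19 cells, 1 h compound pretreatment, ZIKV 2 FFU/cell for 6 h at 37 C, Caspase-Glo luminescence read-out.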

[6] = molecular target: Atrial natriuretic peptide receptor 1 (Homo sapiens) (UniProt P16066); test: Natriuretic polypeptide receptor (hNpr1) antagonism - Pilot screen (AID 1347049; calls by dose curve;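 further: agonist-evoked cGMP luminescence read 20 min after hNppA addition; series mostly up to about 58 µM; on the % scale 0 is the no-effect control and ±100 the full control effect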)
Method in brief: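 HEK293 cells co-expressing hNpr1 and the GloSensor pGS-40F cGMP luciferase sensor were preloaded with 2% GloSensor reagent for 2 h. Compounds were added for 30 min at room temperature, then cells were stimulated with 0.1 nM hNppA for 20 min before luminescence readout.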

[7] = molecular target: Atrial natriuretic peptide receptor 2 (Homo sapiens) (UniProt P20594); test: Natriuretic polypeptide receptor (hNpr2) antagonism - Pilot subtype selectivity assay (AID 1347050; calls by dose curve; further: potency means the concentration at half of the fitted maximal effect)
Method in brief: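 cGMP-sensor HEK293/hNpr2 cells; 2% GloSensor reagent 2 h RT; compounds 30 min; baseline luminescence read; 1 nM hNppC agonist 20 min RT; final luminescence read by CCD camera. Antagonism = reduced post-agonist signal.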

[8] = qHTS Assay for Identifying Gametocytocidal Compounds (AID 743244);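 further: on the % scale 0 is the no-effect control and ±100 the full control effect; actives lower the fluorescent signal which means gametocytes are killed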; details: P. falciparum 3D7 stage III-V gametocytes, alamarBlue, 72 h; max response: active compounds read low
Method in brief: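 Using 20,000 stage III–V 3D7 gametocytes per well, compounds were incubated 72 h under 37 °C/5% CO2. Viability was then assessed by 24 h alamarBlue reduction, measured fluorometrically at 525/598 nm.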

[9] = Natriuretic polypeptide receptor (hNpr1) antagonism - Pilot counterscreen GloSensor control cell line (AID 1347045; calls by dose curve; further: series mostly up to about 38 µM; on the % scale 0 is the no-effect control and ±100 the full control effect)
Method in brief: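 Luminescence was read before and 20 min after adding 50 uM SNP, which stimulates soluble guanylyl cyclase. The HEK293 cells expressing the GloSensor cGMP sensor had been preloaded with 2% reagent for 2 h and treated with compound.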

T1 sequence (P35557 whole entry, looked up): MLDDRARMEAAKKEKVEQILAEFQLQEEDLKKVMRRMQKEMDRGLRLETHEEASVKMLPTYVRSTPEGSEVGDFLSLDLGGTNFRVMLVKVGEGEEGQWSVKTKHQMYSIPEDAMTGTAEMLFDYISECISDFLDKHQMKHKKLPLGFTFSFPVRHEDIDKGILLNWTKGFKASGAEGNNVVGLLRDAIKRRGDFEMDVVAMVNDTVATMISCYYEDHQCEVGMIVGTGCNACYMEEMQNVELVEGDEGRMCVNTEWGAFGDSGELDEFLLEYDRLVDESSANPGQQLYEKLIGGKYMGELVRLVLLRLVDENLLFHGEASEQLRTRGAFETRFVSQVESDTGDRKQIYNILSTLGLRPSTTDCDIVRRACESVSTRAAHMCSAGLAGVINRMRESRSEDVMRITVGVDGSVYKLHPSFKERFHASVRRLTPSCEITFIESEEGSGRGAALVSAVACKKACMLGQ
T1 sequence (Q14397 whole entry, looked up): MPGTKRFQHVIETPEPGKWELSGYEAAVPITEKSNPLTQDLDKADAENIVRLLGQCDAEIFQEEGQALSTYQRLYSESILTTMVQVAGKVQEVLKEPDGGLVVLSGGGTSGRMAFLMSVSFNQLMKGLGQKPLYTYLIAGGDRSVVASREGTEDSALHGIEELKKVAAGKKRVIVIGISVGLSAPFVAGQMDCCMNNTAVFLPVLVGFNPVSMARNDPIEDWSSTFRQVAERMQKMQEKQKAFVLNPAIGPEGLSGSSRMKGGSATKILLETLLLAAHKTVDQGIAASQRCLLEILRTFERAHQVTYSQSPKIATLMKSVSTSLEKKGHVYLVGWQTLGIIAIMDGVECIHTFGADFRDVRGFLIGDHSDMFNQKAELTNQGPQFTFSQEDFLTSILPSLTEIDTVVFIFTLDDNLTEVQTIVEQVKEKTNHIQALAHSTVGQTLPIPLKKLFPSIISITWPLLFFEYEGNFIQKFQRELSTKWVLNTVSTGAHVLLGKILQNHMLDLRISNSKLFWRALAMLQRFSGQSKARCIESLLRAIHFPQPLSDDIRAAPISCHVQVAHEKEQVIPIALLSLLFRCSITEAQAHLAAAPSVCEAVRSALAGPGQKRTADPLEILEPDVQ
Atrial natriuretic peptide receptor 2 (Homo sapiens), sequence (P20594 whole entry, looked up): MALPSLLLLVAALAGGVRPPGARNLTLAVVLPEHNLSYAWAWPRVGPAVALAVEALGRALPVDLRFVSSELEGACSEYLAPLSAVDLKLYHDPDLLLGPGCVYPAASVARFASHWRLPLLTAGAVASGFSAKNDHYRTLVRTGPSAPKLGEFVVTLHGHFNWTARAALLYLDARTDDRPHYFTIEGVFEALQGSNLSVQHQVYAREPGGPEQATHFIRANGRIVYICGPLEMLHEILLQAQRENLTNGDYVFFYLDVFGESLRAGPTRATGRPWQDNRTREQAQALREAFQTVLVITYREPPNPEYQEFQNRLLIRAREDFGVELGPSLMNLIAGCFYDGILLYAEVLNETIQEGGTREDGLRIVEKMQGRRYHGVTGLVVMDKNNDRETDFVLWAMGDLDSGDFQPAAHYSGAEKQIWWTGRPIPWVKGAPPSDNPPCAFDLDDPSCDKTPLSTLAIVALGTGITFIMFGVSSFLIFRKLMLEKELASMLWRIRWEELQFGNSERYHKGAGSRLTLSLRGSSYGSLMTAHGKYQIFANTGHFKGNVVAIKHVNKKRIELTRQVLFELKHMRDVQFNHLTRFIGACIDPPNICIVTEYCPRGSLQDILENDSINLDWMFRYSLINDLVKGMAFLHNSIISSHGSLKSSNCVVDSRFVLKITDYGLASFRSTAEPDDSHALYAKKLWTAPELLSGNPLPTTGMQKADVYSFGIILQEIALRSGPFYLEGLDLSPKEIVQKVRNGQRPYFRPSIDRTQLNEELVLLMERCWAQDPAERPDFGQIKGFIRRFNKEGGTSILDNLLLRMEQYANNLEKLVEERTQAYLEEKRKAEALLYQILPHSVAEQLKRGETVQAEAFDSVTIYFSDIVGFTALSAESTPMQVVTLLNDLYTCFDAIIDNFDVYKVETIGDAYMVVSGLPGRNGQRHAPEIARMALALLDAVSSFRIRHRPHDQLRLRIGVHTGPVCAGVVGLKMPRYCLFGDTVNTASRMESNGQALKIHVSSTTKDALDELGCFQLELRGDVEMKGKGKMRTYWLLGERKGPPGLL
Atrial natriuretic peptide receptor 1 (Homo sapiens), sequence (P16066 whole entry, looked up): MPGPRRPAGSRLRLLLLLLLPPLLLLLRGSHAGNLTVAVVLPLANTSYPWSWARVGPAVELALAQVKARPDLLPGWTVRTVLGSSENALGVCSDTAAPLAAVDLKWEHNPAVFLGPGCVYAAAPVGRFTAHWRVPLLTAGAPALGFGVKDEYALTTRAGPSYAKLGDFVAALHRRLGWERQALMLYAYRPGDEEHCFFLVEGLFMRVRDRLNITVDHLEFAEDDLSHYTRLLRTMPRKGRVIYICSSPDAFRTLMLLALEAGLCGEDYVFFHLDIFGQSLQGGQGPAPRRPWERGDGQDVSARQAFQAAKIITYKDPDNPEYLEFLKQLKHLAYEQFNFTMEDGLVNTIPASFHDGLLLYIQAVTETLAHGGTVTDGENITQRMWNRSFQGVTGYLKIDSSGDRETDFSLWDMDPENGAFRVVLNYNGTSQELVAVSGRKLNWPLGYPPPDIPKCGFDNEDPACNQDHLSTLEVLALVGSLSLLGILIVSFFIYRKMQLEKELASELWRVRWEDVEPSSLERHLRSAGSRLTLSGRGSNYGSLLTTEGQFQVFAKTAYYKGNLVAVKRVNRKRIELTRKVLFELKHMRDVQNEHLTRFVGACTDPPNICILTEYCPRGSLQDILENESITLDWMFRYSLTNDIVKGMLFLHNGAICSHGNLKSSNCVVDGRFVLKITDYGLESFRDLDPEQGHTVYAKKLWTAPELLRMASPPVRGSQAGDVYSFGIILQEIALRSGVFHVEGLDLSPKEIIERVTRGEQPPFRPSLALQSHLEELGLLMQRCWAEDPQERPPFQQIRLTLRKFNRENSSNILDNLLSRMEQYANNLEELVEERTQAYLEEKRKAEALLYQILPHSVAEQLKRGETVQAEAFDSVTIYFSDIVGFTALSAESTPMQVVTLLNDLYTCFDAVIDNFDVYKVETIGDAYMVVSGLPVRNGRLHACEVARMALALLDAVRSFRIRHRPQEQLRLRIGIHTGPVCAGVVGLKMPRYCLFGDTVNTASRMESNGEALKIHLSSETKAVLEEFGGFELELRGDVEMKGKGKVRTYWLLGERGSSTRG

CN1CCCC1CCOC(C)(c1ccccc1)c1ccc(Cl)cc1 (stereo unspecified)
inactive: Potency [1] | Potency [2] | Potency [3] | Potency [4] | Potency [5] | Potency [6]
active: Potency [7] 11.7 µM

CC(C)Cn1c(=O)n(C)c(=O)c2[nH]cnc21
inactive: Potency [1] | Potency [3] | Potency [4] | Potency [5] | Potency [6] | Potency [7]

Cc1nc2n(c(=O)c1CCN1CCC(c3noc4cc(F)ccc34)CC1)CCCC2O (stereo unspecified)
inactive: Potency [1] | Potency [2] | Potency [3] | Potency [4] | Potency [5] | Potency [6] | Potency [7]

C=CC[C@H](N)C(=O)O
inactive: Potency [1] | Potency [2] | Potency [3] | Potency [4] | Potency [5] | Potency [6] | Potency [7]

CCN(CC)CCCCCCCCOC(=O)c1cc(OC)c(OC)c(OC)c1
inactive: Potency [1] | Potency [2] | Potency [3] | max response [8] 31.2% | Potency [4] | Potency [5] | Potency [7]

O=c1[nH]c2ccccc2c2ccccc12
inactive: Potency [1] | Potency [2] | Potency [3] | max response [8] 36% | Potency [4] | Potency [5] | Potency [7]

COC(=O)[C@H](NC(=O)c1cc(-c2ccccc2)nc2ccccc12)c1ccccc1
inactive: Potency [2] | max response [8] 9.97% | Potency [4] | Potency [5] | Potency [6] | Potency [7]

c1ccc2nc(C3=NCCN3)ccc2c1
inactive: Potency [2] | Potency [3] | max response [8] 12% | Potency [4] | Potency [5] | Potency [6] | Potency [7]

CC(=O)SC1CC2=CC(=O)CC[C@]2(C)C2CC[C@@]3(C)C(CC[C@@]34CCC(=O)O4)C12 (stereo partly specified)
inactive: Potency [1] | Potency [2] | Potency [3] | max response [8] 7.64% | Potency [4] | Potency [5] | Potency [9]

C[C@]12C=CC(=O)C=C1CC[C@@H]1C2=CC[C@]2(C)[C@@H](C(=O)CN3CCN(c4cc(N5CCCC5)nc(N5CCCC5)n4)CC3)CC[C@@H]12
inactive: Potency [1] | Potency [2] | Potency [3] | Potency [4] | Potency [5] | Potency [6] | Potency [7]

CCCCCCCC/C=C\CCCCCCCC(=O)NCCc1ccc(O)c(O)c1
inactive: Potency [1] | Potency [2] | max response [8] 7.46% | Potency [4] | Potency [5] | Potency [6]

CCCn1c(=O)c2[nH]c(C3CCCC3)nc2n(CCC)c1=O
inactive: Potency [3] | Potency [4] | Potency [5] | Potency [6] | Potency [7]

CNc1cc(NS(=O)(=O)c2ccc(N)cc2)nc(NC)n1
inactive: Potency [1] | Potency [2] | max response [8] 12.8% | Potency [4] | Potency [5] | Potency [6] | Potency [7]

NC1(C(=O)O)CCCCC1
inactive: Potency [1] | Potency [2] | Potency [3] | Potency [4] | Potency [5] | Potency [6] | Potency [7]

OCC1NCC(O)C(O)C1O (stereo unspecified)
inactive: Potency [1] | Potency [2] | Potency [3] | max response [8] 29.9% | Potency [4] | Potency [5] | Potency [6] | Potency [7]

COc1cc([C@@H]2c3cc4c(cc3[C@H](O)C3COC(=O)[C@@H]32)OCO4)cc(OC)c1OC (stereo partly specified)
inactive: Potency [1] | Potency [2] | Potency [3] | Potency [4] | Potency [5] | Potency [6]

CCSC(=N)N
inactive: Potency [1] | Potency [2] | Potency [3] | max response [8] 12.9% | Potency [5] | Potency [9] | Potency [6] | Potency [7]

CC(O)C(O)[C@H]1CNc2nc(N)[nH]c(=O)c2N1 (stereo partly specified)
inactive: Potency [1] | Potency [2] | Potency [3] | max response [8] 8.13% | Potency [5] | Potency [9] | Potency [6] | Potency [7]

NCCCNCCCCNCCCN
inactive: Potency [1] | Potency [2] | Potency [3] | max response [8] 28.9% | Potency [5] | Potency [9] | Potency [6] | Potency [7]
